This is an account of results in PubChem BioAssay (Tox21).

Assay [1] can be described thus: qHTS assay to identify small molecule agonists of the vitamin D receptor (VDR) signaling pathway - cell viability counter screen (AID 743224). Note: nearly all actives have a fitted effect of over 50% in size. Note: potency is the fitted concentration of half-maximal effect. Put shortly:
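Cytotoxicity counter screen: VDR-bla cells, 16 h compound exposure at 37C, 5% CO2; CellTiter-Glo luminescence, 30 min RT, same wells as bla read.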
On the technique in general: qHTS replaces the single test concentration by a dilution series.

Assay [2] can be described thus: qHTS assay to identify small molecule antagonists of the vitamin D receptor (VDR) signaling pathway - cell viability counter screen (AID 743225). Note: nearly all actives have a fitted effect of over 50% in size. Put shortly: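 In this counter screen, VDR-bla HEK 293T cells receive test compound plus 3 nM final calcitriol for 16 h at 37C. Room-temperature steps of 2 h with the beta-lactamase substrate, then 30 min with CellTiter-Glo, precede the luminescence read.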

A short description of assay [3]: qHTS assay to identify small molecule agonists of the NFkB signaling pathway - cell viability counter screen (AID 1159515; calls by dose curve; note: series mostly up to about 61 µM; nearly all actives have a fitted effect of over 55% in size). Put shortly: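 ME-180 NFkB-bla cells, 2,000/well; overnight attach; compound 5 hr, 37 C/5% CO2; LiveBLAzer substrate 1.5 hr RT; then CellTiter-Glo in same wells, 30 min RT, luminescence read.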
Assay [4] is described as follows: qHTS assay to identify small molecule agonists of the endoplasmic reticulum stress response signaling pathway (AID 1159516; active = well fitted activation curve with a large enough effect in the signal ratio in the repeat runs, not every such curve was filed as active; the % refers to the signal ratio; note: potency is the fitted concentration of half-maximal effect). Put shortly:
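HeLa ESRE-bla reporter line; cpd 5 h, 37 C/5% CO2; LiveBLAzer B/G FRET substrate 2 h RT; ex 405, em 460/530 nm.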

A short description of assay [5]: qHTS assay to identify small molecule agonists of the endoplasmic reticulum stress response signaling pathway - cell viability counter screen (AID 1159517; calls by dose curve;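 note: HeLa cells carrying an ER stress response element beta-lactamase reporter; series mostly up to about 61 µM; nearly all actives have a fitted effect of over 50% in size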). Put shortly: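 Cytotoxicity of test compounds toward ESRE-bla HeLa cells was assessed after 5 hr exposure. The luminescent CellTiter-Glo signal was measured 30 min after reagent addition.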
Assay [6] can be described thus: qHTS assay to identify small molecule antagonists of the retinoid-related orphan receptor gamma (ROR-gamma) signaling pathway - cell viability counter screen (AID 1159520). Note: nearly all actives have a fitted effect of over 50% in size. Put shortly:
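Tet-on ROR gamma CHO cells (1,000/well) were plated 4 hr, given compounds in DMSO for 2 hr at 37 C, then induced with 1 uM final doxycycline for 16 hr. Viability was read as ATP by CellTiter-Glo luminescence after 30 min.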

For assay [7], the target named is Nuclear receptor ROR-gamma (Homo sapiens) (UniProt P51449). The experiment in a line: qHTS assay to identify small molecule antagonists of the retinoid-related orphan receptor gamma (ROR-gamma) signaling pathway (AID 1159521; note: nearly all actives have a fitted effect of over 50% in size; note: potency is the fitted concentration of half-maximal effect). The method in brief:
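Screening format: cell-based luciferase reporter in CHO cells with doxycycline-inducible RORγ. Compound pre-exposure lasts 2 h, doxycycline is 1 uM final, induction runs 16 h at 37 C, and ONE-Glo luminescence is read.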

Assay [8] is described as follows: qHTS assay to identify small molecule agonists of the AP-1 signaling pathway - cell viability counter screen (AID 1159525; calls by dose curve; note: nearly all actives have a fitted effect of over 55% in size). Put shortly:
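Each titration point was normalised to DMSO and tetra n-octyl ammonium bromide controls. The read was Cell Titer Glo luminescence after 30 min at RT, following 5 h compound exposure of ME-180 AP-1-bla cells at 37 °C.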

A short description of assay [9]: qHTS assay to identify small molecule agonists of the AP-1 signaling pathway (AID 1159526; calls by dose curve; note: potency is the fitted concentration of half-maximal effect).
In assay [10] the target is Retinoic acid receptor RXR-alpha (Homo sapiens) (UniProt P19793). The experiment in a line: qHTS assay to identify small molecule agonists of the RXR signaling pathway (AID 1159527; calls by dose curve; note: nearly all actives have a fitted effect of over 35% in size). Put shortly: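 Fluorescence ratio readout (460 vs 530 nm) from GeneBLAzer RXR-alpha HEK 293T cells after 16 hr compound treatment; cells seeded 5 hr beforehand in low-serum, charcoal-stripped medium.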
Retinoic acid receptor RXR-alpha (Homo sapiens), sequence (P19793 whole entry, looked up): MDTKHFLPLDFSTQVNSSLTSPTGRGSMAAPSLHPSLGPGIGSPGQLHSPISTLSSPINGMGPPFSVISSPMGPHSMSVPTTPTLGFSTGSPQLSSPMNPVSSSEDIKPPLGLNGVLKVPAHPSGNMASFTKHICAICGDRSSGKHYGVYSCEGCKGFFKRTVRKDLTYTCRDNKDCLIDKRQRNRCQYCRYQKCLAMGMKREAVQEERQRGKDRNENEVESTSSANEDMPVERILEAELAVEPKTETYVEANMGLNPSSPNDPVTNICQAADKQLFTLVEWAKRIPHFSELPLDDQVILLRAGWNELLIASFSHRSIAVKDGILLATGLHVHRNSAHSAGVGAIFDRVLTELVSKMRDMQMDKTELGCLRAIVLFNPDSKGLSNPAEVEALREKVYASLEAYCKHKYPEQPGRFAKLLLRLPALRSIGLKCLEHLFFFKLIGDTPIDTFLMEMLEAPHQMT

The nature of assay [11]: qHTS assay to identify small molecule agonists of the RXR signaling pathway - cell viability counter screen (AID 1159529). The method in brief:
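Viability read-out for the RXR-alpha agonist qHTS: luminescent CellTiter-Glo signal after 30 min at RT. HEK 293T bla reporter cells, 2% charcoal-stripped FBS, 16 hr compound incubation; tetraoctyl ammonium bromide as cytotoxic control.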

The nature of assay [12]: qHTS assay to identify small molecule antagonists of the retinoid acid receptor (RAR) signaling pathway - cell viability counter screen (AID 1159551). Note: nearly all actives have a fitted effect of over 35% in size. The method in brief: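 C3RL4 RARE-luciferase line; cpds + retinol 1 uM final, 6 h, 37 C/5% CO2; CellTiter-Glo ATP luminescence, 30 min RT.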
Assay [13] is described as follows: qHTS assay to identify small molecule antagonists of the retinoic acid receptor (RAR) signaling pathway (AID 1159552; note: nearly all actives have a fitted effect of over 50% in size; note: potency is the fitted concentration of half-maximal effect). The method in brief: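 Using a RARE-driven luciferase construct in C3RL4 cells, retinol at 1 uM final provided the agonist stimulus while compounds were co-applied. After 6 hours at 37 C, luminescence was recorded to flag inhibitors of retinol signaling.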

Assay [14] is described as follows: qHTS assay to identify small molecule agonists of the retinoic acid receptor (RAR) signaling pathway (AID 1159553). Note: potency is the fitted concentration of half-maximal effect. The method in brief: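 RARE-luc C3RL4 cells; overnight attachment 37 C/5% CO2; compound (DMSO) 6 hr; luciferase reagent, 30 min RT; luminescence read-out.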

“And” between values parts separate entries of the source, which are not always exact repeats. Equal values may be shown once. Results filed as inconclusive are left out. The source made the active and inactive calls. Unless noted, calls come from the whole dose curve; as a rule, active = well fitted curve in the direction sought with a large enough effect in the repeat runs; inconclusive = weak or mixed curves; inactive = no such curve, though single readings can be large; an effect the other way counts as inactive or inconclusive.

On to `CCC(C)(C)O`, for which the Potency result in [1], in [2], in assay [3], in assay [4], in assay [5] and in [6] was “inactive” each time. The Potency entry in [7], in assay [8], in [9], in [10], in assay [11] and in assay [12] was “inactive” throughout.

With `CCCCC#N`, the Potency entry in [1], in [2], in assay [3], in assay [4], in assay [5] and in [6] was “inactive” throughout. The Potency entry in assay [7], in [8], in assay [9], in assay [10], in assay [11] and in [12] was “inactive” in each case. Moreover, the Potency result in assay [13] and in [14] was “inactive” in each case.

In the case of `CCCCCCCCCCCCN(C)C`, the Potency entry in [1], in assay [2], in [3], in assay [4], in assay [5] and in assay [6] was “inactive” each time. Also, the Potency entry in assay [7], in assay [8], in assay [9], in assay [10], in [12] and in assay [13] was “inactive” each time. Besides, the Potency entry in assay [14] was “inactive”.

For `C[N+](C)(C)CCOC(=O)C(O)(c1ccccc1)c1ccccc1`, the Potency entry in [1], in assay [2], in assay [3], in assay [4], in [5] and in assay [6] was “inactive” throughout. Also, the Potency entry in [7], in assay [8], in [9], in [10] and in assay [12] was “inactive” throughout.

`CCCCC(CC)CO[N+](=O)[O-]` (stereo not drawn): the Potency entry in assay [1], in assay [2], in assay [3], in assay [4], in assay [5] and in assay [6] was “inactive” throughout. For the same molecule, the Potency result in assay [7], in assay [8], in [9], in assay [11], in assay [12] and in assay [13] was “inactive” in each case. Further, the Potency entry in [14] was “inactive”.

Regarding `Cc1cnc(C2=NC(C)(C(C)C)C(=O)N2)c(C(=O)O)c1` (stereo not drawn), the Potency result in [1], in [2], in assay [3], in assay [4], in assay [5] and in [6] was “inactive” in each case. Also, the Potency entry in [7], in [8], in [9], in assay [11], in [12] and in assay [13] was “inactive” each time. Moreover, the Potency result in assay [14] is “inactive”.

Regarding `O=C(O)c1cc(Cl)ccc1Cl`, the Potency entry in assay [1], in assay [3], in assay [4], in assay [5], in assay [6] and in assay [7] was “inactive” each time. For the same molecule, the Potency entry in assay [8], in [9], in [11], in assay [12], in assay [13] and in assay [14] was “inactive” in each case.

Take `COC1=CC(=O)O[C@@H](/C=C/c2ccc3c(c2)OCO3)C1`: the Potency entry in assay [3], in assay [4], in assay [5], in assay [6], in assay [7] and in [8] was “inactive” in each case. Moreover, the Potency result in assay [9], in assay [11], in assay [12] and in assay [14] was “inactive” each time. Besides, the Potency in assay [13] was 8.27 µM (active).

Take `CC(Cl)C(=O)O` (stereo not drawn): the Potency result in [1], in [3], in assay [4], in [5], in assay [6] and in assay [7] was “inactive” in each case. In addition, the Potency entry in [8], in [9], in assay [10], in [12], in [13] and in assay [14] was “inactive” each time.

As for `N#CC1(N=NC2(C#N)CCCCC2)CCCCC1`, the Potency entry in [1], in assay [2], in assay [3], in assay [4], in assay [5] and in assay [6] was “inactive” throughout. Further, the Potency result in assay [7], in assay [8], in [9], in assay [10], in assay [12] and in assay [13] was “inactive” in each case. For the same molecule, the Potency entry in [14] is “inactive”.

Turning to `CCOC(C(=O)OCCN(C)C)(c1ccccc1)c1ccccc1`, the Potency result in [2], in assay [3], in [4], in assay [5], in assay [6] and in [7] was “inactive” in each case. Also, the Potency entry in [8], in assay [9], in assay [11], in assay [12], in assay [13] and in assay [14] was “inactive” throughout.

With `OCCCl`, the Potency entry in assay [1], in assay [2], in assay [3], in assay [4], in [5] and in assay [6] was “inactive” each time. For the same molecule, the Potency result in assay [7], in assay [8], in assay [9], in assay [11], in assay [12] and in assay [13] was “inactive” throughout.

Consider `CCC1(CC)C(=O)NC(=O)NC1=O`, for which the Potency result in assay [3], in [4], in assay [5], in assay [6], in [7] and in assay [8] was “inactive” throughout. The Potency entry in assay [9], in [11], in [12], in assay [13] and in assay [14] was “inactive” in each case.

For the molecule `c1ccc2c(c1)-c1cccc3cccc-2c13`, the Potency result in assay [2], in assay [3], in assay [5], in assay [6], in assay [7] and in [8] was “inactive” in each case. Further, the Potency entry in assay [9], in [10], in [12] and in assay [13] was “inactive” throughout. Moreover, the Potency in assay [4] was 49 µM (active).

In the case of `C[Si](Cn1cncn1)(c1ccc(F)cc1)c1ccc(F)cc1`, the Potency in [1] is 12.7 µM (active); in assay [7], 31.6 µM (active) and 43.3 µM (active). Besides, the Potency entry in assay [3], in [4], in assay [5], in assay [6], in assay [8] and in assay [9] was “inactive” each time. The Potency result in [11] and in [12] was “inactive” throughout.

For `CCCCC1C(=O)NC(=O)N(C2CCCCC2)C1=O` (stereo not drawn), the Potency result in [1], in assay [2], in assay [3], in assay [4], in assay [5] and in [6] was “inactive” in each case. Also, the Potency result in [7], in assay [8], in [9], in assay [10], in assay [12] and in [13] was “inactive” in each case.

In the case of `C[C@H]1[C@@H]2Cc3ccc(O)cc3[C@@]1(C)CCN2C`, the Potency entry in assay [1], in [3], in [4], in assay [5], in [6] and in assay [7] was “inactive” in each case. For the same molecule, the Potency result in assay [8], in assay [9], in assay [10], in assay [12], in [13] and in assay [14] was “inactive” in each case.

Take `O=C(NCNC(=O)NC1C(=O)NC(=O)N1CO)NC1C(=O)NC(=O)N1CO` (stereo not drawn): the Potency entry in assay [1], in assay [3], in assay [4], in assay [5], in assay [6] and in assay [7] was “inactive” throughout. In addition, the Potency result in [8], in [9], in assay [10], in [12], in assay [13] and in assay [14] was “inactive” throughout.

On to `CC(Cc1ccccc1)NCc1ccccc1Cl` (stereo not drawn), for which the Potency result in assay [3], in assay [4], in assay [5], in assay [6], in assay [7] and in assay [8] was “inactive” throughout. The Potency entry in assay [11] and in assay [12] was “inactive” in each case. In addition, in assay [9], the Potency was 23.9 µM (active).

Take `CC(C)c1ccc(NC(=O)N(C)C)cc1`: the Potency result in assay [1], in assay [2], in [3], in assay [4], in assay [5] and in assay [6] was “inactive” throughout. The Potency entry in assay [7], in assay [8], in assay [9], in assay [10], in assay [12] and in assay [13] was “inactive” each time. Further, in [14], the Potency was 13.7 µM (active).
